Test results from PubChem BioAssay AID2451 (National Center for Advancing Translational Sciences (NCATS), 2010).
Screen size: about 290,000 compounds; about 2,100 (0.72%) were called active. Not shown: some 4% with an inconclusive outcome. The entries come from a sample that favours actives as a whole. Values without a mark were called inactive. The call rests on the fitted dose curve; in most records, active means well fitted inhibition curve with a large enough effect; inconclusive means small, poorly fitted or top-dose-only effect, or effect the other way; inactive means flat fitted curve, though single readings scatter.

Target: Fructose-bisphosphate aldolase (Giardia intestinalis (strain ATCC 50803 / WB clone C6)) (UniProt A8B2U2)
Sequence (A8B2U2 whole entry, looked up): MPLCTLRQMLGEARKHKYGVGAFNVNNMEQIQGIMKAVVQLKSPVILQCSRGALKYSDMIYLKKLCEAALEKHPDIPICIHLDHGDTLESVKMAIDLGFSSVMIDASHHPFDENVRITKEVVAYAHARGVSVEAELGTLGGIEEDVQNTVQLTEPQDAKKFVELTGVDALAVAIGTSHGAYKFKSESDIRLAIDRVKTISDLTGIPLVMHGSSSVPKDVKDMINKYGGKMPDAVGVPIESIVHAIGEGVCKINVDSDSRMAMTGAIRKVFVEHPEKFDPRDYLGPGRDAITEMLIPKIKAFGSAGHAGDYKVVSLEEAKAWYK
Experiment: qHTS Assay for Inhibitors of Fructose-1,6-bisphosphate Aldolase from Giardia Lamblia; further: nearly all actives have a fitted effect of over 55% in size
Settings: purified Giardia FBPA; series mostly up to 59.6 µM; activity, negative = inhibition: at the top concentration
Source text: Assay Provider: Osnat Herzberg, University of Maryland
The objective of this project is to obtain compounds that inhibit Giardia lamblia growth. G. lamblia is a human pathogen which afflicts impoverished nations; it is the most common cause of outbreaks of diarrhea in the United States. During the course of our study of potential drug targets in Giardia, we have identified the Class II (Zn2+ functions in electrophilic catalysis) fructose-1,6-bisphosphate aldolase (FBPA) as an excellent candidate for drug targeting. FBPA is a key glycolytic pathway enzyme, essential for G. lamblia survival. The human FBPA belongs to the Class I aldolases, which have a different substrate binding site structure and a radically different catalytic mechanism (employing a lysine-Schiff base intermediate). Therefore, affinity-based or mechanism-based inhibitors of the Giardia FBPA are expected not to interfere with the catalytic function of the human FBPA.
A glyceraldehyde-3-phosphate dehydrogenase/triose phosphate isomerase/NAD/arsenate coupled assay was adapted to the 1536-well HTP format for use in the primary screen. This was done by coupling it to a diaphorase/resazurin/resorufin reaction that can be monitored by fluorescence (excitation, 544 nm; emission, 590 nm). Compounds identified in this screen will be further evaluated by coupling the glycerol-3-phosphate/triose phosphate isomerase/NADH assay to a phenazine methosulfate/tetranitroblue tetrazolium color reaction. False positives due to the dehydrogenases and diaphorase inhibition will be eliminated, and selectivity assay will triage inhibitors of mammalian triose phosphate isomerase and the Class I FBPA. G. lamblia FBPA inhibitors identified by the in vitro analyses will be examined for growth inhibition of Giardia trophozoites, and for cytotoxicity in human cells.
Step,Parameter,Value,Description
1,Enzyme reagent,2 uL,40 nM FBPA
2,Compound,23 nL,3.68 nM-57.5 uM final concentration
3,Time,10 min,RT Incubation
4,Substrate/detection Reagent,2 uL,Substrate + enzyme coupling system + AmpLite Red kit
5,Time,20 min,RT Incubation
6,Detector,525 nm/598 nm (Fluorescence),ViewLux Fluorescence Read (Read 1)
1,Medium-binding black solid-bottom Kalypsys plates. FRD or Kalypsys dispenser, 2 uL of FBPA enzyme. Bottle kept at 4C.
2,Compound Library (10 mM ,1:5 dilution). Pin-transferred for a [final] range of 3.68 nM-57.5 uM.
4,FRD or Kalypsys dispenser, 2 uL of reaction mixture. Bottle kept at 4C and covered in foil to protect from light.
6,ViewLux Protocol 1194; Excitation filter wheel A (525/20 Pol; BODIPY TMR FP), Emission filter wheel B (598/25 S; BODIPY TMR FP S).
Keywords: Fructose-bisphosphate aldolase, FBPA , Giardia lamblia , Giardia, HTS, Inhibitors
On the % scale 0 is the no-effect control and ±100 the full control effect; potency means the concentration at half of the fitted maximal effect.

| Structure (SMILES) | activity, negative = inhibition | Potency |
| --- | --- | --- |
| CC(NC(=O)Cn1cc(C(F)(F)F)cc(Cl)c1=O)c1ccccc1 (stereo not given) | 0.816% | – |
| N#Cc1c(-c2ccccc2)cc(-c2ccccc2)nc1SCC(=O)O | 14.5% | – |
| COc1c(O)c2c(=O)cc(OC)c3c4c(OC)cc(=O)c5c(O)c(OC)c6c(c(c1C[C@@](C)(O)[C@H]6C(C)=O)c23)c54 | -22.3% | – |
| Cc1ccc(OCCCCc2c(C)n[nH]c2C)cc1 | – | 20 µM (active) |
| S=C(c1ccccc1)N1CCCC1 | -8.06% | – |
| CC(=O)NC1CCN(CC(=O)Nc2nccs2)CC1 | – | 10 µM (active) |
| CC(C)CN(Cc1c(O)ccc2c(=O)c(-c3ccccc3)coc12)CC(C)C | 8.57% | – |
| COc1ccc(CNC(=O)c2ccc(Br)s2)cc1OC | 2.95% | – |
| CN1C(=O)c2cccc3c(N)ccc(c23)C1=O | 1.83% | – |
| O=C(NC(=S)Nc1ccc(Cl)cc1Cl)C1CC1 | -5.9% | – |
| O=C(N/N=C/c1ccc(O)c2ccccc12)c1cccnc1 | -1.74% | – |
| CCOC(=O)C1CCN(C(=O)COc2cccc3ccccc23)CC1 | -2.04% | – |
| C/C(=N\NC(=O)c1cccc([N+](=O)[O-])c1)c1cccnc1 | -13.4% | – |
| CN1C(=O)/C(=C\c2ccc(-c3ccccc3)o2)SC1=S | – | 4.46 µM (active) |
| Cc1ccc(C(=O)NC2CCN(C(=O)Nc3ccc(F)cc3)CC2)cc1 | -11.8% | – |
| COc1ccccc1CN1CCN(Cc2cc(OC)c(OC)cc2OC)CC1 | – | 25.1 µM (active) |
| Cn1c(CCN2CCCC2)nc2cc(NS(=O)(=O)c3ccccc3)ccc21 | -18.8% | – |
| CC(=O)c1ccc(NC(=O)CCc2nnc3ccc(NCc4ccco4)nn23)cc1 | 14.7% | – |
| CCN(CC(=O)NC(=O)NCc1ccccc1)Cc1nc2ccccc2c(=O)[nH]1 | – | 17.7 µM (active) |
| CCCc1nc2ccccc2c(=O)n1NC(=O)c1c(O)c2ccccc2[nH]c1=O | 13.6% | – |
| COc1ccc(CNc2nc3c(c(=O)[nH]c(=O)n3C)n2Cc2ccccc2)cc1 | -2.3% | – |
| CCOc1ccc(N(CC(=O)NCCc2ccc(F)cc2)S(=O)(=O)c2ccccc2)cc1 | -4.82% | – |
| CC(C)NC(=O)C(=O)N/N=C/c1ccco1 | -7.41% | – |
| Fc1ccc(-c2ccc(NCCN3CCOCC3)nn2)cc1 | -1.31% | – |
| Cc1ccc(SCCSc2ncccn2)cc1 | 2.18% | – |
| CCN(CC(=O)Nc1cccc(S(N)(=O)=O)c1)Cc1nc2ccccc2c(=O)[nH]1 | -26.8% | – |
| CS(=O)(=O)N1CCN(C(=O)Cc2ccccc2)CC1 | 1.56% | – |
| CCOC(=O)c1c(-c2ccccc2)oc2cc(Br)c(O)c(C=O)c12 | -9.36% | – |

| Structure (SMILES) | activity, negative = inhibition | Potency |
| --- | --- | --- |
| Cc1ccccc1C(=O)N1CCC(C(=O)Oc2ccc(C#N)cc2)CC1 | 3.43% | – |
| CCN1C(=O)c2cccc3c(N)ccc1c23 | – | 0.354 µM (active) |
| CSc1ccccc1NC(=O)c1ccc2c(c1)CCN2S(C)(=O)=O | -3.55% | – |
| COc1ccc(C2Oc3c(I)c(OC)cc(OC)c3CC2O)cc1OC (stereo not given) | 7.26% | – |
| N#Cc1c(N2CCCCC2)nc(N)c2c(N)nc(SCC(=O)O)cc12 | – | 12.6 µM (active) |
| CCOC(=O)C1(Cc2cccc(OC)c2)CCCN(C(=O)CCSC)C1 (stereo not given) | -14.4% | – |
| CC/C(=N\NC(=O)c1c(C)nc2ccccn12)c1ccc(Cl)cc1 | 3.33% | – |
| N=c1ccccn1Cc1ccccc1 | 12.5% | – |
| Cn1c(CCCOc2ccc(Cl)cc2Cl)n[nH]c1=S | -0.566% | – |
| O=C(Nc1ccccc1Cl)O/N=C(/c1ccccc1)c1ccccn1 | – | 15.8 µM (active) |
| O=C(NC(=S)Nc1ccc(S(=O)(=O)Nc2ncccn2)cc1)c1cccc(Br)c1 | 1.97% | – |
| O=C(N/N=C/c1ccco1)c1ccc(C(=O)N/N=C/c2ccco2)o1 | -12.7% | – |
| COc1ccc2oc(=O)c(C(=O)NCc3ccccn3)cc2c1 | -15.7% | – |
| O=C(N/N=C/c1ccccn1)c1cccnc1 | – | 4.46 µM (active) |
| COc1ccc(C(=O)CC(=O)c2ccc(C)cc2)c(O)c1 | 0.0144% | – |
| Oc1[nH]c2ccc(Br)cc2c1N=Nc1nn[nH]n1 | – | 15.8 µM (active) |
| Cc1nn(C)cc1N1C(=O)c2cccc3c(N)ccc(c23)C1=O | -6.4% | – |
| C/C(=N\NC(N)=S)c1cccnc1 | – | 15.8 µM (active) |
| COc1cc(NC(=O)C2=CC(c3ccc(C)cc3)=NS(=O)(=O)N2C)cc(OC)c1OC | -11.6% | – |
| CNC(=S)N/N=C/c1ccc(N2CCOCC2)s1 | – | 12.6 µM (active) |
| Nc1ccccc1Sc1ccc(C(F)(F)F)cc1[N+](=O)[O-] | -11.9% | – |
| O=C(O)C(c1ccccc1)N1C(=O)/C(=C\c2ccc(-c3cccc(Cl)c3)o2)SC1=S (stereo not given) | 0.845% | – |
| O=C1CSC(=S)N1c1ccc(O)cc1 | -21.6% | – |
| CC(C)(c1ccccc1)c1ccc(OCCN)cc1 | 0.0143% | – |
| O=C(CCCC(=O)N1CCN(c2cccc(Cl)c2)CC1)c1ccccc1 | -11.4% | – |
| N#CC1=C(N)Oc2n[nH]c(CSc3ccccc3)c2C12C(=O)Nc1ccccc12 (stereo not given) | -8.13% | – |
| CN(C)CCOc1ccc(Cl)cc1C(C)(C)C | – | 14.1 µM (active) |
